Data published in PubChem BioAssay AID430 (Sanford-Burnham Center for Chemical Genomics, 2006).
Hit rate of the full screen: of about 63,000 compounds, about 1,100 (1.7%) were called active. The full list was thinned out, with actives kept by preference. Results with a measured potency or affinity are listed apart. Unmarked numbers belong to inactive results. No stated cut-off is given here; in the data, active means cytotoxicity above about 50%; inactive means the rest.

Assay: HPDE-C7 pancreatic duct cell viability loss – fluorescence, HTS (AID 430);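 further: cells exposed to compound for 48 hours before viability readout; 0% = vehicle and 100% = reference cytotoxic drug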
Settings: HPDE-C7 pancreatic duct cells viability, at 10 µM, active compounds read high

| Compound | cytotoxicity |
| --- | --- |
| C=CCn1c(SCC(=O)NC(=O)NCc2ccco2)nc2sc(C)c(C)c2c1=O | -0.5% |
| N#C/C(C(N)=O)=c1/ccc2c(c1)N1C3=C(CCCC3)CC3CCCCC31N=2 (configuration not stated) | 77.9% (active) |
| O=C(Nc1cccc2nsnc12)c1ccc2c(c1)OCCO2 | -5.8% |
| O=C(Nc1cccc(NC(=O)N2CCN(c3ccccc3)CC2)c1)N1CCN(c2ccccc2)CC1 | 56.3% (active) |
| CCCOc1c(OC)cccc1C1CC(=O)Nc2cc3c(cc21)OCCO3 (configuration not stated) | 70.1% (active) |
| O=C(CSc1nnc(-c2cccs2)o1)N1CCCc2ccccc21 | -17.8% |
| COC(=O)c1ccccc1NS(=O)(=O)c1ccc2c3c(cccc13)C(=O)N2 | 24.2% |
| O=C1C(Cl)=C(NCCCN2CCOCC2)C(=O)N1CCc1ccccc1 | 1.4% |
| Cc1cc(C)c2c(c1)cc(C)c1nnc(SCC(=O)Nc3cc(C)on3)n12 | 20.4% |
| Cc1c(C(=O)NCCc2ccccc2)oc2ccc(S(=O)(=O)N3CCOCC3)cc12 | -7.6% |
| COc1ccc(-c2nnc(SCC(=O)NC(C)c3ccccc3)o2)cc1OC (configuration not stated) | -26.2% |
| N#C/C(=C\c1ccco1)Sc1nc2ccccc2s1 | 54.9% (active) |
| COC(=O)CSc1nnc(-c2ccccc2OC)o1 | -25.6% |
| O=C(CSc1ccc2c(c1)OCCO2)NCCN1C(=O)CSC1=O | 3.6% |
| COc1ccc(OC)c(C2C=C(c3ccc(C)c(C)c3)Nc3nnnn32)c1 (configuration not stated) | 10.4% |
| CC1Cc2ccccc2N1C(=O)CSc1nnc(NC(=O)Cc2cccs2)s1 (configuration not stated) | -10% |
| O=C(Cc1ccc(Cl)cc1)Nc1ccccc1CO | -8.9% |
| CCN(CC)c1ccc(-c2nn3c(-c4cccnc4)nnc3s2)cc1 | 43.2% |
| Cc1c(C(=O)OCC2CCCO2)[nH]c2c1C(=O)CC(c1ccc(N(C)C)cc1)C2 (configuration not stated) | -4.3% |
| Cc1nc(Sc2nnnn2C)c2c3c(sc2n1)CCC3 | 76.2% (active) |
| Clc1cc(Cl)c2nc(N3CCCCC3)sc2c1 | -1.2% |
| CCOC(=O)CSC1=C(C#N)C(c2ccc(Cl)cc2)CC(=O)N1 (configuration not stated) | -16% |
| CCCSc1nnc(NC(=O)Nc2ccccc2)s1 | 6.3% |

| Compound | cytotoxicity |
| --- | --- |
| Nc1c(C(=O)NCc2ccco2)sc2nc3c(cc12)C(=O)CCC3 | 56.5% (active) |
| Cc1[nH]c2ccccc2c1C(=O)CN1CCCCC1CCO (configuration not stated) | -11.2% |
| Cc1ccc(S(=O)(=O)c2cc3c(=O)n4ccccc4nc3n(Cc3ccco3)c2=N)cc1 | 21.9% |
| COc1ccc(NC(=O)C(Cc2ccccc2)NC(=O)c2ccco2)cc1OC (configuration not stated) | -0.4% |
| O=C(Cn1cnnn1)Nc1ccccc1Cc1ccccc1 | -2.5% |
| COc1ccccc1NC(=O)c1cc2n(n1)C(C(F)(F)F)CC(c1ccc3c(c1)OCO3)N2 (configuration not stated) | 38.9% |
| CCC(=O)Nc1ccc(NC(=O)c2cc3ccccc3o2)cc1 | -18.1% |
| COc1ccccc1-n1c(=O)[nH]c2c(C(N)=O)nc(-c3cccnc3)nc21 | 20.4% |
| Cc1ccc(NC(=O)c2cnn(-c3ccccc3)c2NC(=O)c2ccco2)cc1C | 1.7% |
| CCN(CC)S(=O)(=O)c1ccc(NC(=O)CSc2nnc(-c3ccc(F)cc3)o2)cc1 | -7.7% |
| COC(=O)c1[nH]c2ccccc2c1NC(=O)CN1CCN(c2cccc(Cl)c2)CC1 | 0.5% |
| O=C(NCc1ccc(F)cc1)c1noc2c1CCCC2 | -10.3% |
| COc1ccccc1-c1nnc2sc(-c3cc4ccccc4o3)nn12 | 56.2% (active) |
| Nc1nc(-c2ccccc2Br)cs1 | 11.7% |
| COc1cccc(C(=O)N(CN2CCCC2=O)c2ccccc2OC)c1 | -0.2% |
| O=C(NCC1(N2CCOCC2)CCCCC1)c1ccc(Cl)c(S(=O)(=O)NCc2ccco2)c1 | -1.6% |
| CC12CN3CC(C)(CN(C1)C3c1cc3ccccc3[nH]1)C2=O (configuration not stated) | 14.8% |
| O=C(Cc1c(O)c2ccccc2[nH]c1=O)NCc1cccc(F)c1 | 2.7% |
| O=C(O)C1CC(=O)N(c2ccc(F)c(F)c2)C1 (configuration not stated) | -4.7% |
| O=C(Sc1nnnn1C1CCCCC1)c1cccs1 | -11.4% |
| Cc1cc(C(=O)COC(=O)C2=COCCO2)c(C)n1-c1ccc2c(c1)OCO2 | -7.4% |
| COc1cc2c(cc1OC)C1=C(C#N)CN(CC(=O)O)CN1CC2 | -4.5% |
| CCOC(=O)c1[nH]c2ccc(OCC)cc2c1NC(=O)CN1CCN(c2ccccc2)CC1 | 4.4% |

| Compound | cytotoxicity |
| --- | --- |
| Cn1cc(/C=N/n2cnc3scc(-c4ccc(Cl)cc4)c3c2=O)c2ccccc21 | 89.3% (active) |
| O=C(CC1Oc2ccccc2NC1=O)NCCCN1CCN(C2CCCCC2)CC1 (configuration not stated) | 2.6% |
| Cc1oc(-c2ccc(F)cc2)cc1-c1nn2c(-c3ccco3)nnc2s1 | -18% |
| Cc1ccc2cccc(OC(=O)c3ccc4c(c3)OCCO4)c2n1 | 53% (active) |
| Clc1ccc(-n2ncc3c(NCc4ccco4)ncnc32)cc1 | 17.4% |
| c1ccc(-n2c(Sc3cnccn3)nnc2-c2cccs2)cc1 | -0.3% |
| CC(=O)C1=C(C)OC(N)=C(C#N)C1c1ccco1 (configuration not stated) | -2.2% |
| Cc1csc(NC(=O)c2sc3nc(-c4cccs4)ccc3c2N)n1 | 60.5% (active) |
| COc1ccc(C2C(C#N)=C(SC)NC3=C2C(=O)CC(C)(C)C3)cc1 (configuration not stated) | -11.2% |
| CN(C)S(=O)(=O)c1ccc(-c2ccccc2)cc1 | -2.3% |
| CS(=O)CCC(NS(=O)(=O)c1ccccc1)C(=O)O (configuration not stated) | -7.3% |
| COc1ccc(-c2nc(-c3cccs3)c(-c3cccs3)[nH]2)cc1O | 71.6% (active) |
| O=C(Nc1ccccc1)c1ccc(S(=O)(=O)NCc2ccco2)cc1 | -0.2% |
| COc1cccc2sc(N(C)c3ccccc3)nc12 | -14% |
| CCc1nc(N2CCN(C(=O)c3ccccc3)CC2)c(C#N)c2c1COC(C)(C)C2 | -1% |
| Cc1cc(C)nc(N2CCC(C(=O)N3CCN(c4cc(Cl)ccc4C)CC3)CC2)n1 | 59.5% (active) |
| CCOC(=O)c1oc2ccc(S(=O)(=O)N3CCC(C)CC3)cc2c1C | 16.8% |
| Cc1cc(-c2ccccc2)c2c3c(cn2n1)c(=O)n(C)c(=O)n3C | 2.6% |
| CCCn1c(NC(=O)C2CCN(S(=O)(=O)c3cccs3)CC2)nc2ccccc21 | 8% |
| Cn1c(=O)c2c(-c3ccccc3)n(CCCN3CCOCC3)cc2n(C)c1=O | -14% |
| O=S(=O)(NCCc1ccccn1)c1cccs1 | -28.8% |
